# Assay outcomes from PubChem BioAssay.
# An excerpt weighted towards active compounds, which were near 27% of everything screened.
# Cav32 inh: blocks human Cav3.2 T-type calcium channel; O95180; Cav3.2-expressing cells, Fluo-4 calcium fluorescence FDSS; hits give low values; B-score at 10 µM; 4% of 100,000 active;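 active means single-dose well whose peak fluorescence ratio is a statistical outlier from its plate by either plate-standardised score or position-corrected B-score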
# CYP2C19 inhib: inhibitors of human CYP2C19 | P33261 | 21% of 96,000 active | CYP2C19 Supersomes, luciferin-H EGE luminescence, 30 min | inhibition, % at 5 µM;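 active means CYP2C19 inhibition above a set limit at 5 µM in the primary screen, cut at about 50% in these data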;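 further: plate controls were negative control wells for no effect and 2.5 mM tranylcypromine positive control for full effect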
# Target sequence (P33261 whole entry, looked up): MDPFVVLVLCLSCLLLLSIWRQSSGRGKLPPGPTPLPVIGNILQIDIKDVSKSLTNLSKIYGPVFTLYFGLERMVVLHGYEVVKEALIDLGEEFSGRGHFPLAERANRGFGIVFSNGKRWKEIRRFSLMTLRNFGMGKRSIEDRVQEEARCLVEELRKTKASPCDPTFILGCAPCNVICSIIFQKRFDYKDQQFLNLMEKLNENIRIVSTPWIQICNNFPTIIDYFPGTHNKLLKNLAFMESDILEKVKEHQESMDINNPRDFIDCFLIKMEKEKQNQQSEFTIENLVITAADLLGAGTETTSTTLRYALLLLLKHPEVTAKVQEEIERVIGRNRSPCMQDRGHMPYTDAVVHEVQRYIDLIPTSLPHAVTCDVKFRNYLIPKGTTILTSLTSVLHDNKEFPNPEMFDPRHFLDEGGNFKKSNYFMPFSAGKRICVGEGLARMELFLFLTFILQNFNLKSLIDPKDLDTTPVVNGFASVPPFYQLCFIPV
# CYP2C19 activ: increases human CYP2C19 enzyme activity; activation factor at 5 µM; P33261; 96,000 tested, under 10 active; recombinant CYP2C19, luciferin-H EGE luminescence; hits give high values; 0 = fully inhibited enzyme, 1 = untreated enzyme;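 active means activation factor of at least 2 at 5 µM in the primary screen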;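 further: 0 = wells with 2.5 mM tranylcypromine and 1 = vehicle-only wells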
# CYP2C9 inhib: inhibitors of human CYP2C9. AID 777. inhibition, % at 5 µM. CYP2C9 Supersomes, luciferin-H conversion, luminescence. 20% of 96,000 active;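 active means blocking of liver enzyme CYP2C9 beyond about 50% at 5 µM, limit read from the data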
# PTK2B oligo ant: antagonists of human Pyk2 oligomerization. 0.83% of 99,000 active. z-score (the deposit names both 25 µM and 10 µM). AID 1347419. Q293 cells, Pyk2 FERM NanoBiT luminescence; hits give low values;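 active means Z-score of -3 or lower, scaled per plate to the spread of control and sample wells; inactive means z-score above -3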;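 further: negative z-score means lost luminescence so less FERM oligomerization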
# CYP2C9 activ: increases human cytochrome P450 2C9 activity; P11712; 1.4% of 96,000 active; recombinant CYP2C9, luciferin-H conversion, luminescence; hits give high values; factor 1 = untreated enzyme, 0 = blocked; activation factor at 5 µM;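 active means activation factor of 2 or more for CYP2C9 at a 5 µM dose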;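 further: 0 = sulfaphenazole-blocked wells and 1 = vehicle-only wells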
# * marks the source's active call; other numbers are inactive results; . = no result shown.
SMILES,Cav32 inh,CYP2C19 inhib,CYP2C19 activ,CYP2C9 inhib,PTK2B oligo ant,CYP2C9 activ
CC(C)c1nnc(NC(=O)Cn2nc(-c3ccc4c(c3)OCCO4)ccc2=O)s1,-0.56,-2,1,28,1,0.7
CCn1c(SCC(=O)N/N=C/C(C)=C/c2ccco2)nnc1-c1ccccc1,-0.044,85*,0.2,47,0.5,0.5
CCOC(=O)C1=C(O)/C(=C\c2ccc(CNC(=O)C(=O)Nc3ccccc3)o2)N=C1C,-0.95,20,0.8,49,0.04,0.5
Cc1noc(C)c1CSc1nnnn1-c1ccc(Cl)cc1,0.5,99*,0,58*,-0.12,0.4
O=c1ccc(Cl)cn1Cc1ccccc1F,0.02,.,.,.,1.4,.
O=C(NCc1ccc2c(c1)OCO2)c1ccc2snnc2c1,0.4,66*,0.3,65*,2,0.4
O=C(CSc1nc2cc3ccccc3cc2[nH]1)Nc1ccc(F)cc1,-0.046,37,0.6,69*,0.27,0.3
CCN(CC)C(=O)CC(c1ccc(N(C)C)cc1)c1c(O)cc(OC)cc1OC (configuration not stated),0.19,.,.,.,.,.
COC(=O)CNC(=O)CSc1nc(N)cc(=O)[nH]1,0.5,-12,1.1,13,0.68,0.9
COc1ccc(NC(=O)C(=O)NNC(=O)c2cccs2)c(OC)c1,-0.066,9,0.9,0,0.92,1
COCCNC(=O)CN(C(=O)CCC(=O)Nc1nccs1)c1ccccc1OC,-0.2,11,0.9,34,2.1,0.7
Cc1cccc(C(=O)N/N=C/c2ccc(OCC(=O)N3CCCCC3)cc2)c1,-0.32,9,0.9,24,-0.79,0.8
Cc1c(C(=O)O)oc2ccc(S(=O)(=O)NCc3ccc(F)cc3)cc12,0.00039,-7,1.1,72*,-0.48,0.3
COc1cccc(/C=N/n2c(C)nc3ccccc32)c1OC,-2,39,0.6,68*,-1.1,0.3
CC(C)(C)NC(=O)C1CN(S(=O)(=O)c2ccccc2)CCN1S(=O)(=O)c1ccccc1 (configuration not stated),0.87,44,0.6,12,-0.36,0.9
CCOC(=O)C(C(=O)OCC)C(C(=O)OCC)N1CCOCC1 (configuration not stated),2.1,-3,1,53*,2.4,0.5
COc1ccc(CNC(=O)c2c(N)n(CCCN3CCOCC3)c3nc4ccccc4nc23)cc1,-2.1,75*,0.3,13,0.66,0.9
Fc1ccc(CSc2nnc(-c3cnccn3)n2Cc2ccco2)cc1,-0.023,70*,0.3,77*,-0.46,0.2
Cc1ccc(C(=O)CC2(O)C(=O)N(Cc3ccccc3)c3ccccc32)o1 (configuration not stated),-1.4,31,0.7,-17,0.67,1.2
CCOc1ccc(S(=O)(=O)Nc2nc3ccccc3nc2N2CCN(C)CC2)cc1,1.2,18,0.8,56*,0.43,0.4
CCOC(=O)CCc1c(C)c2ccc(OCC(=O)N(CC)CC)c(C)c2oc1=O,0.7,34,0.7,51*,3.8,0.5
COc1cc(C)c(S(=O)(=O)Nc2ccc(CC(=O)O)cc2)cc1C,0.97,.,.,.,1.4,.
O=C(O)c1ccc(CSc2nnc(-c3ccco3)o2)cc1,-1.3,-6,1.1,38,.,0.6
COc1ccccc1/C=N/N(C(C)=O)c1nc(-c2ccc(F)cc2)cs1,-0.52,24,0.8,29,-0.39,0.7
O=C(c1ccc(Cl)cc1)N(Cc1cccs1)C1CCS(=O)(=O)C1 (configuration not stated),-0.28,17,0.8,5,1.5,1
SMILES,Cav32 inh,CYP2C19 inhib,CYP2C19 activ,CYP2C9 inhib,PTK2B oligo ant,CYP2C9 activ
Cn1cnnc1SCc1ccc(-c2ccc(Br)cc2)o1,-0.98,93*,0.1,56*,-0.1,0.4
COc1ccc(-c2cc(C(F)F)n3ncc(C(=O)N4CCSCC4)c3n2)cc1,-2,40,0.6,76*,0.14,0.2
Cc1ccc2[nH]c(=O)c(CN(CC3CCCO3)C(=S)NCc3ccco3)cc2c1 (configuration not stated),.,.,.,.,-0.39,.
COc1ccc(CC(=O)OCC(=O)NC(=O)NC2CCCCC2)cc1,-3,12,0.9,56*,0.35,0.4
CCC(C)OC(=O)C1=C(C)OC23OC(N)=C(C#N)C12C(=O)c1ccccc13 (configuration not stated),-2.7*,.,.,.,-0.46,.
C=CCN1CC2CC3(COc4cc(C)cc(C)c4)C=CC2(O3)C1=O (configuration not stated),-1.1,65*,0.4,45,1.6,0.5
CCOC(=O)Cn1c(=O)oc2cc(S(=O)(=O)NCc3cccs3)ccc21,0.41,14,0.9,30,.,0.7
FC(F)(F)c1cccc(Cn2nnnc2-c2cccc(C(F)(F)F)c2)c1,-2.8,92*,0.1,54*,-1,0.5
CCOC(=O)c1ccc(NC(=O)CCNC(=O)c2ccc([N+](=O)[O-])cc2)cc1,.,.,.,.,0.27,.
OCC(Cc1ccc2c(c1)OCO2)C(CO)Cc1ccc2c(c1)OCO2 (configuration not stated),-0.68,.,.,.,.,.
CCOC(=O)C1=C(N)N2C(=O)CSC2=C(C(=O)OC)C1,-0.0082,-15,1.2,46,-0.09,0.5
COC(=O)CCSCc1cn2cc(Cl)ccc2n1,-1.3,31,0.7,-1,0.28,1
C=CCn1sc(=N)c(C#N)c1N,1.5,-6,1.1,16,0.92,0.8
NS(=O)(=O)c1ccc(NC(=O)c2ccccc2Cl)cc1,0.14,-31,1.3,15,0.57,0.8
CCOc1ccc(-n2cc(C(=O)Nc3cccc(Cl)c3)c3cc(OC)c(OC)cc3c2=O)cc1,-3,36,0.6,59*,-0.29,0.4
CC(=O)c1cccc(-n2nnnc2SCC(=O)N2CCCC2)c1,1.1,-11,1.1,-21,0.29,1.2
COc1ccc([N+](=O)[O-])cc1N(CC(O)CN(CC(C)C)CC(C)C)S(=O)(=O)c1ccccc1 (configuration not stated),-3.9*,36,0.6,20,-1.3,0.8
COc1ccccc1C(=O)Nc1ccc(N2CCN(Cc3ccccc3)CC2)cc1,-2.8,7,0.9,-145,-0.93,2.5*
COc1ccc(N(CC(=O)NCc2cccnc2)S(=O)(=O)c2c(C)nn(C)c2C)cc1,0.49,64*,0.4,14,.,0.9
Cc1nc(CS(=O)(=O)c2ccccc2)cc(Sc2ccc(Cl)cc2)n1,-0.78,-24,1.2,-29,0.78,1.3
